# GPT2 inh: Primary qHTS assay for inhibitors of Glutamate pyruvate transaminase 2 (GPT2); Alanine aminotransferase 2 (Homo sapiens), Q8TD30; Recombinant GPT2, coupled pyruvate oxidase/HRP Amplex Red fluorescence; Potency, µM (titrated, usually from 57.7 µM), inactives show top-dose activity change, negative = inhibition, usual class: inhibitors; hit rate 0.25% among 100,000; AID 1671188, 2021; further: potency means the concentration at half of the fitted maximal effect; nearly all actives have a fitted effect of over 60% in size
# Target sequence (Q8TD30 whole entry, looked up): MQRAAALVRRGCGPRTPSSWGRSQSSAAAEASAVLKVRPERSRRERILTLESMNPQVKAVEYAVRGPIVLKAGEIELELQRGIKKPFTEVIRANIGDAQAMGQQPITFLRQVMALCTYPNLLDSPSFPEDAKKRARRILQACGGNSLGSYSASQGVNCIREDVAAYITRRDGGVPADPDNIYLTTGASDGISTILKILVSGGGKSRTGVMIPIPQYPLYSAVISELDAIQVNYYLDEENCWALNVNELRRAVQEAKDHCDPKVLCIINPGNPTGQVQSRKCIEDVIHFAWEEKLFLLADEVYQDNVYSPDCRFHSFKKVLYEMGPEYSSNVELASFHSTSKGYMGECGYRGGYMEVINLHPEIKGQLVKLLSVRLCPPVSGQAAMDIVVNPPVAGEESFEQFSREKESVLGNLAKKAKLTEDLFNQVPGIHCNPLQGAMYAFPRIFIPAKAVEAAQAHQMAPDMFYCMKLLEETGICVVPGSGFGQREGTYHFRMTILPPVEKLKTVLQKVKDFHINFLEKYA
#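 Fluorescence read-out: pyruvate from GPT2 turnover coupled to pyruvate oxidase, HRP and Amplex Red (0.2mM ThPP, 0.2U/mL PO and HRP, 50uM Amplex final). Substrates 250uM a-KG, 2mM L-alanine; enzyme 10ng/uL; 30 min RT.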
# SNCA expr inh: Primary qHTS assay for inhibitors of alpha-synuclein gene (SNCA) expression; HEK-293 SNCA-luciferase knock-in, luminescence, 24 h; Potency, µM (top dose mostly 57.2 µM), for the others: at the top dose activity change, negative = inhibition, actives largely listed as inhibitors; hit rate 0.17% among 140,000; AID 1671194, 2021;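 further: potency means the concentration at half of the fitted maximal effect; plate controls were DMSO cells for no effect and cell-free wells for full effect; nearly all actives have a fitted effect of over 45% in size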
# HEK293 viab: GF-AFC viability counterscreen for inhibitors of alpha-synuclein gene (SNCA) expression; HEK-293-SNCA-luc viability, GF-AFC fluorescence, 24 h; Potency, µM (doses to about 57.1 µM), without a hit: at the highest dose activity change, negative = cytotoxicity, hits mostly cytotoxic; AID 1671193, 2021; hit rate 0.12% among 150,000;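 further: potency means the concentration at half of the fitted maximal effect; 0% = DMSO-treated cells and -100% = medium-only wells without cells; nearly all actives have a fitted effect of over 30% in size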
#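 HEK-293-SNCA-luc cells (1500/well) plated 24 h, then exposed 24 h to a dilution series; GF-AFC added 30 min at 37C, fluorescence 405/540 nm; normalised to medium-only and DMSO wells, Hill fit.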
# IP6K1 inhibitor: Primary qHTS assay for small molecule inhibitors of Inositol hexaphosphate kinase 1 (IP6K1). Inositol hexakisphosphate kinase 1 (Homo sapiens), Q92551. IP6K1 kinase, ADP-Glo luminescence, 2 h; active compounds read low. activity change, % (series mostly up to about 58 µM). hit rate 0.81% among 140,000. AID 1645851, 2021; in the data active means activity change below about -25%
#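 ADP-Glo luminescence measures ADP made by human IP6K1 during a 2 h RT reaction with ATP/IP6 (mix at 1.3 mM/130 uM); top library doses 57.5 and 19.1 uM final.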
# IP6K1 inh cnf: Confirmatory qHTS assay for small molecule inhibitors of Inositol hexaphosphate kinase 1 (IP6K1) | shares compounds with IP6K1 inhibitor | recombinant IP6K1 kinase, ADP-Glo luminescence, 2 h | hit rate 13% among 1,200 | Potency, µM (highest dose often 49 µM), inactives show at the top dose activity change, negative = inhibition, most hits filed as inhibitors | AID 1645852, 2021; further: potency means the concentration at half of the fitted maximal effect; nearly all actives have a fitted effect of over 65% in size
# The depositor's hits bear a star; i = inactive; ? = inconclusive; · = not tested or not shown; ! = not confirmed by another sample; [ ] = another dose, or the depositor's remark. Sampled rows, rich in hits. Any-hit rate of the full collection: about 1%. Unless noted, the call rests on the fitted dose curve; in most records, active means well fitted curve in the direction sought with a large enough effect; inconclusive means small, poorly fitted or top-dose-only effect, or another doubt; inactive means no such curve, though single readings can be large; an effect the other way counts as inactive or inconclusive. Unless noted, on the % scale 0 is the no-effect control and ±100 the full control effect.
SMILES,GPT2 inh,SNCA expr inh,HEK293 viab,IP6K1 inhibitor,IP6K1 inh cnf
COCCn1c(CO)nnc1C1CC(NC(=O)C2(C)CCCC2)C1 (centres undefined),-1.3%[11.5 µM],5.5%,-1.2%,-28.1*,-12.3%
Nc1ccc(C(=O)O)c(O)c1,-5.1%,0.0%[25.6 µM],-9.8%[23.9 µM],-74.0*,13.7%
COc1cc(F)ccc1-c1cc(C(=O)NCc2c(C)cc(C)[nH]c2=O)c2c(c1)N(C(C)C)CCO2,?,-29.8%,-15.7%,-27.0*,-4.9%
O=C(O)c1cccc(-c2n[nH]c3c2CC(=O)N(CCOc2ccccc2)C3)c1,-13.2%[88.5 µM],-10.0%[87.6 µM],11.9%[87.6 µM],-12.1,·
COCC1CCN(c2ccc(-c3nc(-c4ccccc4C)no3)cn2)C1 (centres undefined),-21.6%,54.1%,6.6%,18.2,·
CC(=O)Nc1ccc(-n2c(CCC(=O)O)ccc2-c2ccc(Br)cc2)cc1,·,-8.3%,1.7%,-41.2*,-8.4%
O=C(CNC(=O)c1ccc(-c2cnc3ccccc3c2)cc1)NCc1ccc2c(c1)OCO2,·,·,·,9.9,·
O=C(Cc1ccc(Cl)cc1)Nc1ccc2nn(-c3ccccc3)nc2c1,·,26.7%,3.4%,-9.6,·
O=C(c1ccc(N2CCCC(CO)C2)nc1)N1CCC(N2CCOCC2)CC1 (centres undefined),i[11.5 µM],-0.9%,7.1%,-34.9*,12.9%
CC(C)c1nc(-c2ccc(OC3CCN(C(=O)Cc4cccc(F)c4)C3)cc2)no1 (centres undefined),?,-18.6%,-6.7%,-0.6,·
COc1cccc(C2CCN(Cc3cn(-c4ccccc4)nn3)C2)c1OC (centres undefined),-23.3%,-21.9%,-10.0%,12.5,·
Cc1ccc([N+](=O)[O-])c(Oc2ncnc3c2oc2ccccc23)c1,·,20.1%,1.0%,-29.4*,2.9%
c1cc(OCCN2CCCCC2)cc(-c2n[nH]c3ccc(-c4ncn[nH]4)cc23)c1,4.5%,-2.0%,-18.6%,-47.2*,?
CC1CCN(c2ccc(-c3cccc(N)c3)nn2)CC1,0.5%,1.41µM*,-19.2%,-44.2*,?
Cc1ccccc1Cn1cc(CCC(=O)NCc2cccc(Br)c2)c2ccccc21,·,-18.4%,?,-29.4*,10.2%
O=C(Nc1ccc(Cl)cc1)N1CCCC(C(=O)N2CCCC(c3nc4ncccc4[nH]3)C2)C1 (centres undefined),-25.6%,?,-1.1%,-4.3,·
CCc1cccc(C)c1NC(=O)CN1CCN(Cc2ccccc2Cl)S1(=O)=O,·,-11.7%,-15.4%,24.5,·
CCOc1ccc(CNC(=O)C(C)n2ncn3cccc3c2=O)cc1 (centres undefined),·,-11.0%,4.7%,-27.2*,-11.3%
Cc1ccc(Nc2ncnc3c2nc2n3CCCC2)cc1F,·,196.8%,1.5%,-15.2,·
O=C(Nc1ccc(Cl)cc1)Nc1ccc2n(c1=O)C[C@H]1C[C@@H]2CN(C(=O)c2ccc3ccccc3c2)C1,1.9%,?,?,-6.5,·
CSc1ccc(-c2cccc(CN3CCC(NC(=O)c4ccc(Cl)nc4)CC3)c2)cc1,·,·,·,-7.0,·
COc1cccc(-c2ccc(CN3CCCC(NC(=O)c4ccc(Cl)nc4)C3)cc2)c1 (centres undefined),?,-15.4%,?,-0.3,·
O=C(Nc1nc2nc(-c3ccccc3)cc(=O)n2[nH]1)c1ccc(Cl)cc1,·,10.2%,3.0%,-0.2,·
CN(Cc1ccccc1)C(=O)c1ccnc(-c2nnc3ccc(N(C)c4ccccc4)nn23)c1,0.3%,0.7%,-10.0%,-2.8,·
CCOc1cc(C(=O)Nc2ccc(-c3nc4ncccc4o3)cc2C)cc(OCC)c1OCC,·,-20.3%,5.3%,-26.2*,9.0%
SMILES,GPT2 inh,SNCA expr inh,HEK293 viab,IP6K1 inhibitor,IP6K1 inh cnf
Cc1cc(C)cc(Nc2ncnc3c2nc2n3CCCC2)c1,·,51.5%,1.3%,-31.7*,-19.3%
Cc1oc(-c2ccc(C(=O)NCc3ccc(N(C)C)cc3)cc2)nc1COc1ccccc1,·,14.7%,-5.6%,-25.4*,-10.4%
COc1ccc(CNC(=O)C(=O)Nc2ccccc2OC)cc1,·,34.6%,-11.0%,-5.6,·
Cc1ccc(-c2ccc(CN3CCCC(NC(=O)Cc4ccc(F)cc4)C3)cc2)cc1Cl (centres undefined),·,·,·,1.2,·
CNC(=O)c1ccc(NC(=O)c2nsc3ccccc23)cc1,·,-71.0%,-7.1%,-27.0*,?
Cc1cc(Nc2nc(NC(C)c3ncc(F)cn3)ncc2Cl)n[nH]1 (centres undefined),3.4%,·,-5.3%,-0.8,-11.2%
CCOCCNc1ncnc2c1CN(C1CCCCC1)C(=O)CN2C,?,56.1%,-14.1%,-9.5,·
Brc1ccc(CN2CCC(c3nc4ccncc4[nH]3)C2)cc1 (centres undefined),4.7%,-22.4%,2.0%,-51.7*!,?
CO/N=C(\C(=O)N[C@@H]1C(=O)N2C(C(=O)O)=C(CSc3nc(=O)c(O)nn3C)CS[C@H]12)c1csc(N)n1,-3.2%,-6.8%[25.6 µM],-18.1%[23.9 µM],-78.9*,?
Cc1ccc(F)cc1NC(=O)c1cc(-c2ccc[nH]2)n[nH]1,i,72.5%,-16.3%,9.7,?
COc1cccc(-c2ccc(C(=O)NCCNC(=O)c3ccc4c(c3)OCO4)cc2)c1,·,·,·,5.5,·
COc1ccccc1-n1c(=O)c(C(=O)N2CCN(C(=O)NC(C)C)CC2)nc2cccnc21,i,2.3%,4.2%,7.5,·
Cc1ccc(CNC(=O)c2nc(SCc3ccc(C)cc3)ncc2Cl)cc1,·,?,8.8%,-6.5,·
O=C(Oc1ccccc1F)c1nc(SCc2ccc(F)cc2)ncc1Cl,·,18.7%,7.1%,-37.9*,-1.2%
Cc1nn(-c2ccccc2)c2c1C(C)N(C1CCN([S+](C)(=O)[O-])C1)C2=O (centres undefined),·,·,·,-13.1,·
CCC(O)C(=O)N1CCc2onc(-c3ccc(-c4ccccc4)cc3)c2C1 (centres undefined),4.2%,45.3%,?,-46.6*,?
CNC(=O)c1cc(-c2cccc(OC)c2)nc2c1cnn2C,·,·,·,0.2,·
CCOCCNc1ncnc2c1CN(C1CCCNCC1)C(=O)CN2C (centres undefined),-8.5%,12.9%,4.9%,-28.2*,-9.4%
CN(C(=O)c1csc(Cc2ccccc2)n1)C1CCCN(CCc2ccccc2)C1 (centres undefined),-0.5%,-12.5%,-4.0%,-8.0,·
Cc1nc(N=Nc2ccc(S(=O)(=O)O)cc2S(=O)(=O)O)c(COP(=O)(O)O)c(C=O)c1O,1.8%,14.7%,4.0%,·,·
CCN(C)C(=O)C(C)N1CCc2onc(-c3ccc(-c4ccccc4)cc3)c2C1 (centres undefined),?,42.3%,-4.6%,36.4,·
Cc1cnc(Nc2ccc(OCCN3CCCC3)cc2)nc1Nc1cccc(S(=O)(=O)NC(C)(C)C)c1,i,34.9%,?,-0.5,25.0%
COc1ccc(NC(=O)CN2CCN(Cc3ccccc3Cl)S2(=O)=O)cc1Cl,·,14.8%,-11.3%,-29.4*,?

# Assay outcomes deposited in PubChem BioAssay by National Center for Advancing Translational Sciences (NCATS).
